The values below come from PubChem BioAssay AID1962 (The Scripps Research Institute Molecular Screening Center, 2009).

Among all 300,000 compounds or so, about 2,500 (0.83%) were called active.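 The calls were made as follows: active = inhibition above the mean of all tested compounds plus 3 SD, set per screening campaign (cut at about 24% in these data); inactive = the rest.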 The entries come from a sample that favours actives as a whole.

For the experiment, the system named is tRNA 2'-phosphotransferase TPT1 (Candida albicans SC5314). The experiment in a line: tRNA 2'-phosphotransferase blockers, C. albicans – biochemical, fluorescence polarization, primary screen (AID 1962).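 Also: plate controls were DMSO alone for no effect and ferristatin control at 100 nM for full effect.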 Particulars: recombinant caTPT1, FP RNA substrate dephosphorylation; at 5 µM; hits give high values.
Consider `C#CCOCCOCCOCCNc1nc(N2CCN(C(=O)[C@H](CCCCN)n3cc(CCC(=O)O)nn3)CC2)nc(N2CCN(C(=O)[C@H](CCCCN)n3cc(CC(C)O)nn3)CC2)n1` (stereo not given in full), for which the inhibition is -2.04% (inactive).
Then `COc1ccc(C2=NN(C(=O)c3ccccc3C(=O)O)C(c3ccccc3O)C2)cc1` (stereo not given), with 35.3% (active).
With `O=C(NCCS(=O)(=O)N1CCN(c2ccc(F)cc2)CC1)c1ccc2c(c1)OCO2` the figure was -1.22% (inactive); with `Cc1ccc(-n2c(O)c(C=Nc3ccc(S(=O)(=O)Nc4ncccn4)cc3)c3ccccc3c2=O)cc1C`, 1.02% (inactive).
With `O=C(CSc1nc2ccc([N+](=O)[O-])cc2[nH]1)c1ccc(Cl)cc1` the figure was -2.05% (inactive).
Turning to `CCOc1ccc(/C=C/C(=O)N(CC)CC(=O)NCc2cccs2)cc1OC`, the inhibition is -3.86% (inactive).
With `S=C(Nc1cccc(Br)c1)N1CCn2cccc2C1c1cccnc1` (stereo not given) the figure was 1.48% (inactive); with `O=S(=O)(Nc1ccccc1)c1ccc(NS(=O)(=O)c2cccs2)cc1`, 3.09% (inactive).
Then `N#C/C(=C/c1ccc(N2CCOCC2)o1)C(=O)N1CCOCC1`, with 158% (active); and `COc1ccc(/C=C(\NC(=O)c2ccccc2)C(=O)NCCN2CCOCC2)cc1OC`, with -0.34% (inactive).
Then `Cc1cc(C)c(S(=O)(=O)N2C=CC(C(F)(F)F)=NCC2)c(C)c1`, with -0.62% (inactive); and `CCOC(=O)Nc1ccc2c(c1)N(C(=O)CCCl)c1ccccc1[S@]2=O`, with 1.44% (inactive).
Take `CN1CCN(Cc2nc3cc(NC(=O)COc4ccc([N+](=O)[O-])cc4)ccc3n2C)CC1`: the inhibition was -2.77% (inactive).
Then `COc1ccc(C(=O)NC(C)c2nccs2)cc1OC1CCN(C(C)C)CC1` (stereo not given), with 1.11% (inactive); and `CC(=O)c1sc(N/N=C\c2ccc(C)cc2)nc1C`, with 17.2% (inactive); and `CCOc1ccc(-n2c(O)c(/C=N/Nc3nc(C)cc(C)n3)c3ccccc3c2=O)cc1`, with -0.65% (inactive).
As to `COC(=O)c1ccc(Sc2ccc(F)cc2)c(N)c1`, the inhibition was 1.95% (inactive).
Then `CN(C)C(=O)N=NC(=O)N(C)C`, with -3.37% (inactive); and `COc1ccccc1CC(=O)NCCc1c[nH]c2ccccc12`, with -1.76% (inactive); and `CN1CCN(CCC(=O)N/N=C/C=C2\N(C)c3ccccc3C2(C)C)CC1`, with 11.7% (inactive).
With `CCOc1ccc(-n2c(O)c(/C=N/c3ccnn3Cc3ccncc3)c3ccccc3c2=O)cc1` the figure was 44.3% (active); with `Cc1cs/c(=N\N=C\c2ccc(O)cc2)n1Cc1ccco1`, 2.86% (inactive); with `CCCCCCSc1ccc([C@@H]2[C@@H]3C(=O)N(CC)C(=O)[C@@H]3[C@]3(C(=O)OC)CCCCN23)cc1OC`, 1.68% (inactive).
With `COc1ccccc1C(=O)NCCC(=O)NCC(c1ccco1)N1CCCCC1` (stereo not given) the figure was 1.82% (inactive); with `CN(c1ccccc1)c1ccc(/C=c2\s/c(=C(/C#N)C(=O)C(C)(C)C)n(Cc3ccco3)c2=O)cc1`, 151% (active); with `Cc1ccc(SCc2c(C(=O)N/N=C/c3cccnc3)nnn2-c2nonc2N)cc1`, 0.4% (inactive).
With `Cc1ccc(Nc2ccc(C(N)=O)cc2[N+](=O)[O-])cc1`, the inhibition was -0.98% (inactive).
Then `Cc1ccc2cc(/C=N/NC(=O)[C@@H]3CCCN3)c(Cl)nc2c1`, with -2.39% (inactive); and `COc1ccc(CCNC(=S)N2CCN(S(=O)(=O)c3ccc(F)cc3)CC2)cc1`, with -2.45% (inactive); and `COc1ccc(S(=O)(=O)NCC2CCCN(C(=O)c3occc3C)C2)cc1` (stereo not given), with -4.48% (inactive).
Then `O=C1NCCn2nc3ccccc3c21`, with -3.31% (inactive); and `Oc1ccc(/C=N/Nc2nc(-c3ccccc3F)nc3ccccc23)c(O)c1`, with 24.8% (active).
As for `Cc1ccc2[nH]c(=O)c(CC=C(Cl)Cl)c(C)c2c1`, the inhibition was 1.23% (inactive).
With `COc1ccc(C(C(=O)NC2CCCCC2)N(C(=O)Cc2c[nH]c3ccccc23)c2ccccc2)cc1OC` (stereo not given) the figure was 4.78% (inactive).
Then `Cn1ccc(=NC=C(C#N)C#N)c2ccccc21`, with 25.3% (active).
`COC1(C2=NCCN2)COc2ccccc2O1` (stereo not given): the inhibition is -5.32% (inactive).
Then `CN(c1ccc(OCC(=O)OCC(=O)Nc2cccc([N+](=O)[O-])c2)cc1)S(=O)(=O)c1ccc(F)cc1`, with -1.05% (inactive); and `Cc1c(C(=O)N2CCCc3ccccc32)oc2ccccc12`, with -2.42% (inactive); and `Cn1cccc1/C=C1\SC(=S)N(NC(=O)c2ccc(Cl)cc2)C1=O`, with 84.1% (active).
Then `CC(=O)Oc1cccc(C(=O)Nc2ccccc2NC(=O)c2cccc(OC(C)=O)c2)c1`, with -1.86% (inactive); and `CCOC(=O)C(C)N(c1ccccc1Cl)S(C)(=O)=O` (stereo not given), with 0.94% (inactive).
Then `COc1ccc(N2CCN(C(=O)/C(C#N)=C/c3ccccc3)CC2)cc1`, with 19.5% (inactive); and `CN=C(c1ccccc1)c1c(C)cccc1C`, with -0.46% (inactive); and `NC(=O)c1c(NC(=O)c2ccccc2)sc2c1CCCC2`, with 1.25% (inactive).
Consider `CN(C)c1ccc(/C=N\S(=O)(=O)c2ccccc2)cc1`, for which the inhibition is 0.48% (inactive).
With `COc1cc(/C=C2/SC(=S)N(Cc3ccccc3)C2=O)cc(OC)c1O` the figure was 89.8% (active); with `CCCNC(=S)N1CCC(NC(=O)c2ccc(OC)cc2)CC1`, 3.14% (inactive).
On to `CCC(C)(C)c1ccc(Oc2ccc(NC(=O)COC(=O)C3=COCCO3)cc2)cc1`, for which the inhibition is 0.08% (inactive).
With `O=C(c1cccc(Br)c1)N1CCN(C2=NS(=O)(=O)c3ccccc32)CC1`, the inhibition is 0.45% (inactive).
With `O=S(=O)(O)Oc1c[nH]c2ccccc12` the figure was 25.4% (active).
With `COc1cc(NC(=O)C2=CC(c3ccco3)=NS(=O)(=O)N2C)cc(OC)c1OC` the figure was -0.29% (inactive); with `COC(=O)c1ccc(/C=N/N2C(C)CCCC2C)cc1` (stereo not given), 0.75% (inactive).
Then `CCOC(=O)NC(=O)/C(C#N)=C\c1ccccc1`, with -1.78% (inactive).
For the molecule `Cc1ccc(CC2S/C(=C(/C#N)C(=O)N3CCOCC3)N(c3ccccc3)C2=O)cc1` (stereo not given), the inhibition was 27.6% (active).
With `C=CCn1c(COc2ccc(F)cc2)nnc1SCC(=O)Nc1cccc(S(N)(=O)=O)c1` the figure was -5.67% (inactive).
Then `Cc1cc(N=CC2=C(O)CCCC2=O)no1`, with -5.36% (inactive).
For the molecule `COc1cccc(CNC(=O)C2CCCN(S(=O)(=O)N3CC(C)CC(C)C3)C2)c1` (stereo not given), the inhibition is -2.25% (inactive).
With `Cc1ccc2nc(-c3ccncc3)cc(C(=O)Nc3ccncc3)c2c1` the figure was -2.29% (inactive); with `N#C/C=C(/c1ccc(F)cc1)N1CCOCC1`, -0.18% (inactive); with `COc1ccc(CCNS(=O)(=O)c2cccc3cccnc23)cc1OC`, 1.77% (inactive).

In general, inhibition refers to the change of the read-out against control, counted positive when it falls.
